The values that follow come from PubChem BioAssay (NCI).

This is part of a sample that, as a whole, favours compounds with a hit. Of some 79,000 tested, about 15% had one in any assay. Values without a mark were called inactive. Calls of active or inactive are those of the source. Cut-off read from the data, not from the text of the source: active = growth inhibition above about 70%; inactive = the rest.

Experiment [1] in a line: NCI Yeast Anticancer Drug Screen. Data for the rad50 strain (AID 155).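 Note: 0% = growth of vehicle-only cultures of the same strain.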 The following applies: S. cerevisiae rad50 strain growth inhibition; at 50.0 µM; active compounds read high. The essentials: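 Cells are treated with compound, grown, and their growth is then scored against vehicle-only cultures of the same repair-deficient yeast strain.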
Experiment [2] can be described thus: NCI Yeast Anticancer Drug Screen. Data for the mec2-1 strain (AID 157). To be noted: S. cerevisiae mec2-1 strain, at 50.0 µM, active compounds read high. A digest of the protocol:
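Cells of the genetically defined mec2-1 yeast strain are incubated with test compound. Inhibition of growth is calculated against vehicle-treated controls.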

A short description of experiment [3]: NCI Yeast Anticancer Drug Screen. Data for the sgs1 mgt1 strain (AID 161).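 Note: 0% = growth of cultures given vehicle only.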 To be noted: S. cerevisiae sgs1 mgt1 strain, at 50.0 µM, active compounds read high. The essentials: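 Genetically altered yeast, compound exposure, growth inhibition relative to vehicle.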
Experiment [4] can be described thus: NCI Yeast Anticancer Drug Screen. Data for the cln2 rad14 strain (AID 165).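 Note: 0% = growth equal to vehicle treated cultures.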 To be noted: S. cerevisiae cln2 rad14 strain, at 50.0 µM, active compounds read high. The essentials:
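The screen exposed genetically defined yeast (cln2 rad14) to test compounds and scored growth inhibition relative to vehicle-treated controls.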

A short description of experiment [5]: NCI Yeast Anticancer Drug Screen. Data for the bub3 strain (AID 167). To be noted: S. cerevisiae bub3 mutant strain, at 50.0 µM, active compounds read high. A digest of the protocol: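 Part of a panel of yeast mutants defective in DNA damage repair or cell cycle regulation. Each strain is grown with compound, and inhibition is calculated relative to solvent-treated cultures.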

Experiment [6] is described as follows: NCI Yeast Anticancer Drug Screen. Data for the mlh1 rad18 strain (AID 175). The following applies: S. cerevisiae mlh1 rad18 strain growth inhibition; at 50.0 µM; active compounds read high. A digest of the protocol:
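Compound-treated yeast growth, normalised to vehicle controls. Strain bears defined DNA repair mutations.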

Take `COc1ccc(/C=C2\CCC(Cc3ccccc3)(CN(C)C)C2=O)cc1` (stereo not given): the growth inhibition is 19.6% in experiment [1]; -15.3% in experiment [2]; 25.3% in experiment [3]; 3.7% in experiment [4]; -11.8% in experiment [5]; -72.4% in experiment [6].
On to `O=c1cc(O)nc2cn[nH]n12`, for which the growth inhibition in experiment [1] is 4.8%; in experiment [2], -22.4%; in experiment [3], 7.65%; in experiment [4], 13.4%; in experiment [5], -3.45%; in experiment [6] it was 1.6%.
Take `COc1cc(C2C(C(=O)Nc3ccccc3C)=C(C)NC(C)=C2C(=O)Nc2ccccc2C)ccc1O`: the growth inhibition in experiment [1] was -27.1%; in experiment [2], -8.45%; in experiment [3], -16.6%; in experiment [4] it was -3.15%; in experiment [5] it was -10.8%; in experiment [6] it was -9.95%.
With `CC(O)c1nc2c3ccccc3ccc2n1C` (stereo not given), the growth inhibition in experiment [1] was -6.15%; in experiment [2] it was -0.2%; in experiment [3], -6.45%; in experiment [4], -42.6%; in experiment [5], -1.25%; in experiment [6], -8.6%.
Regarding `Cc1ccc(N2N=S=CC2=O)cc1`, the growth inhibition in experiment [1] was 40.7%; in experiment [2], 11.3%; in experiment [3], 37.5%; in experiment [4], 13.4%; in experiment [5], 20.3%; in experiment [6], 34%.
As for `O=C(COc1ccccc1)OC1CCCC1`, the growth inhibition is 17.6% in experiment [1]; -13.4% in experiment [2]; -9.8% in experiment [3]; -1.9% in experiment [4]; -3.05% in experiment [5]; 4.55% in experiment [6].
Take `COC1/C=C\OC2(C)Oc3c(C)c(O)c4c(O)c(c5sc(N)nc5c4c3C2=O)NC(=O)/C(C)=C\C=C\C(C)C(O)C(C)C(O)C(C)C(OC(C)=O)C1C` (stereo not given): the growth inhibition in experiment [1] was -2.25%; in experiment [2] it was 16.6%; in experiment [3] it was 4.75%; in experiment [4], 14.8%; in experiment [5], 22.1%; in experiment [6], 10.8%.
In the case of `CS(=O)(=O)C(CCC(=O)C(c1ccccc1)c1ccccc1)C(=O)c1ccccc1` (stereo not given), the growth inhibition in experiment [1] is -7.7%; in experiment [2], -11%; in experiment [3], -20.5%; in experiment [4] it was -39.5%; in experiment [5], -1.55%; in experiment [6] it was -29.2%.
For `OC1CC2CCCC2CC1O` (stereo not given), the growth inhibition in experiment [1] was -9.45%; in experiment [2], -29.7%; in experiment [3] it was -6.95%; in experiment [4], 6.35%; in experiment [5], -9.65%; in experiment [6], -0.75%.
For the compound `Cc1ccc(S(=O)(=O)Oc2ccccc2NS(=O)(=O)c2ccccc2)cc1`, the growth inhibition in experiment [1] is 68.2%; in experiment [2] it was 53.2%; in experiment [3] it was 76.5% (active); in experiment [4], 52.1%; in experiment [5] it was 13.5%; in experiment [6], 48.1%.
On to `NC(=O)N/N=C/c1cccc2ccccc12`, for which the growth inhibition is 24.2% in experiment [1]; 9.05% in experiment [2]; -8.8% in experiment [3]; 6.35% in experiment [4]; 4.05% in experiment [5]; -0.7% in experiment [6].
As to `O=C(NCCCC1NC(=O)/C(=C(O)/C=C/C=C/c2ccccc2)C1=O)OCc1ccccc1` (stereo not given), the growth inhibition in experiment [1] was 38.4%; in experiment [2], -1.65%; in experiment [3], 17.1%; in experiment [4] it was -2.75%; in experiment [5], 0.25%; in experiment [6] it was 21.8%.
For `Cc1cc2c(cc1N)C(C)(C)CCC2(C)C`, the growth inhibition was -4.65% in experiment [1]; -18.2% in experiment [2]; 10.2% in experiment [3]; -24.9% in experiment [4]; -11.8% in experiment [5]; -18.1% in experiment [6].
As for `O=C1OCC/C1=C\c1cccc([N+](=O)[O-])c1`, the growth inhibition is 10.4% in experiment [1]; 14.4% in experiment [2]; 11.2% in experiment [3]; -42.7% in experiment [4]; 22.5% in experiment [5]; 26.9% in experiment [6].
`CCOC(=O)CNC1C(NC(C)=O)C(OC)OC2COC(c3ccccc3)OC21` (stereo not given): the growth inhibition in experiment [1] is -7.7%; in experiment [2], 6.6%; in experiment [3] it was 6.7%; in experiment [4], -12.3%; in experiment [5] it was -0.75%; in experiment [6] it was -2.4%.
Consider `CC(C)=C1C2CCC1[C@H](COS(C)(=O)=O)[C@@H]2COS(C)(=O)=O`, for which the growth inhibition is -6.7% in experiment [1]; 6.5% in experiment [2]; 4.45% in experiment [3]; 16.9% in experiment [4]; 11.1% in experiment [5]; -11.2% in experiment [6].
Regarding `O=c1c2c([nH]c(=S)n1-c1ccccc1)NCCC2`, the growth inhibition in experiment [1] was -13.8%; in experiment [2], -1.25%; in experiment [3], -11.6%; in experiment [4] it was 3.3%; in experiment [5] it was 9.55%; in experiment [6], 0.4%.
In the case of `CCOC(OCC)c1ccccc1OC`, the growth inhibition is 1.85% in experiment [1]; 1.05% in experiment [2]; 4.95% in experiment [3]; -15.1% in experiment [4]; 3.6% in experiment [5]; -1.1% in experiment [6].
In the case of `Nc1nc(N)c(N=Nc2cc(Cl)c([N+](=O)[O-])cc2Cl)c(=O)[nH]1`, the growth inhibition is 13.2% in experiment [1]; -3.75% in experiment [2]; -10.9% in experiment [3]; -7.15% in experiment [4]; -1.35% in experiment [5]; -11.1% in experiment [6].
For `O=C(Oc1ccc2c(c1)CCN2C(=O)c1cc2c(cc1[N+](=O)[O-])OCO2)c1ccc2c(c1)OCO2`, the growth inhibition in experiment [1] is 17.4%; in experiment [2], 7.2%; in experiment [3] it was -2.3%; in experiment [4] it was 5.7%; in experiment [5] it was -4.8%; in experiment [6] it was 11.2%.
